Each structure is given as a SMILES string. The campaign covered roughly 330,000 compounds. About 980 (0.3%) were called active. For the sample, actives were picked, then their nearest neighbours and some compounds at random. A number with no mark means an inactive call.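 How the source made its calls: active means percent response vs DMSO below 50%; inconclusive means fewer than 70 events counted for the yeast strain; inactive means the rest.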

A short description of this assay: RPL19A-GFP expression modulators in yeast, primary screen, cell-based, S. cerevisiae, multiplex flow cytometry, MLPCN (AID 2025).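 Further: median channel GFP fluorescence of the barcoded RPL19A-GFP strain; ratio of sample median GFP to plate DMSO average so 100% = DMSO; lower means less RPL19A-GFP as with rapamycin TOR inhibition.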 The following applies: S. cerevisiae RPL19A-GFP strain, 3 h, at 10 µM, active compounds read low.
`CCCCc1c(O)nc2n(c1=O)CCS2`: the percent response vs DMSO was 93.4%.

As for `CCCNC(=O)C(=O)Nc1cc2c3c(c1)CCC(=O)N3CCC2`, the percent response vs DMSO is 100%.

`COc1ccc(-c2nc3ccccc3n2CCC(C)C)cc1OC`: the percent response vs DMSO is 98.3%.

For `CCC(=O)Nc1ccc(C(=O)N2CCN(C(=O)c3ccco3)CC2)cc1`, the percent response vs DMSO is 94.2%.

On to `O=C1C=CC(=O)N1c1ccc(N2CCCCC2)cc1`, for which the percent response vs DMSO is 64.6%.

Turning to `Cc1cc(OCC(=O)Nc2c(C)n(C)n(-c3ccccc3)c2=O)ccc1[N+](=O)[O-]`, the percent response vs DMSO was 97.2%.

For `O=C(CN1CCCC1)N1CCN(c2ccccc2)CC1`, the percent response vs DMSO is 90.5%.

With `Cn1ccs/c1=N\S(=O)(=O)c1ccc(C(C)(C)C)cc1`, the percent response vs DMSO is 43.3% [may fluoresce violet] (active).

As to `COc1ccc(Cn2c(C)c(C)c(C#N)c2NC(=O)Nc2ccc(F)cc2)cc1`, the percent response vs DMSO is 97.2%.

With `COCCN(C(=O)CSCc1ccc(C)cc1)c1c(N)n(CC(C)C)c(=O)[nH]c1=O`, the percent response vs DMSO is 93.3%.

Turning to `O=C1CSC(=S)N1c1ccc(Cl)c(Cl)c1`, the percent response vs DMSO was 109%.

As to `CN(CCc1cnn(C)c1)Cc1cn(C)nc1-c1ccccc1F`, the percent response vs DMSO is 96.2%.

For the compound `Cc1cc2c(cc1C)N(Cc1ccccc1)C1=NCCCN12`, the percent response vs DMSO is 101%.

With `O=C(Nc1ccc(Cl)cc1)Nc1nnc(/C=C/c2ccccc2)s1`, the percent response vs DMSO was 97.4%.

For the compound `Cc1cccc(NC(=S)NCc2ccc3[nH]c4c(c3c2)CCCC4)c1`, the percent response vs DMSO was 105%.

As to `O=C1COc2ccc(C(=O)COC(=O)CCOc3ccccc3)cc2N1`, the percent response vs DMSO was 97.8%.

For the compound `COc1c(C)c2c(c(O)c1C/C=C(\C)CCC(=O)O)C(=O)OC2`, the percent response vs DMSO was 39.1% [may fluoresce violet] (active).

As for `FC(F)(F)Oc1ccc(-c2cn3cccnc3n2)cc1`, the percent response vs DMSO is 30.4% [may fluoresce violet] (active).

`CCOc1ncccc1C(=O)OCC(=O)N1c2ccccc2CC1C` (stereo not drawn): the percent response vs DMSO was 95.9%.

Consider `O=C(Nc1ccccc1)c1nnsc1S(=O)(=O)c1ccc(Cl)cc1`, for which the percent response vs DMSO is 46.8% (active).

With `O=C(Cc1c(F)cccc1Cl)Nc1ccc(-n2cnnn2)cc1`, the percent response vs DMSO was 94.7%.

Take `O=C(c1cc(S(=O)(=O)N2CCOCC2)ccc1Cl)N1CCOCC1`: the percent response vs DMSO is 112%.

Turning to `COc1cc(C(=O)NC2CCN(C)CC2)ccc1Nc1ncc2c(n1)N(C1CCC(O)CC1)CCC(=O)N2C` (stereo not drawn), the percent response vs DMSO is 90.7%.

The record behind these values is PubChem BioAssay AID2025 (NMMLSC, 2009).
